Screen size: about 330,000 compounds; about 5,800 (1.8%) were called active. Cut-off read from the data, not from the text of the source: active = inhibition mostly above about 38% (no sharp cut-off); inactive = mostly below about 40%. Many of the other results were omitted from the sample, so actives are more common in it than they were.
biological target: Orexin/Hypocretin receptor type 1 (Homo sapiens) (UniProt O43613); assay: antagonists of human orexin 1 receptor (OX1R) (AID 485270); settings: OX1R-expressing cells, FRET antagonist read-out; at 6.6 µM; stronger effect = higher value;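 note: 0% = agonist challenge alone and 100% = reference antagonist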
Sequence (O43613 whole entry, looked up): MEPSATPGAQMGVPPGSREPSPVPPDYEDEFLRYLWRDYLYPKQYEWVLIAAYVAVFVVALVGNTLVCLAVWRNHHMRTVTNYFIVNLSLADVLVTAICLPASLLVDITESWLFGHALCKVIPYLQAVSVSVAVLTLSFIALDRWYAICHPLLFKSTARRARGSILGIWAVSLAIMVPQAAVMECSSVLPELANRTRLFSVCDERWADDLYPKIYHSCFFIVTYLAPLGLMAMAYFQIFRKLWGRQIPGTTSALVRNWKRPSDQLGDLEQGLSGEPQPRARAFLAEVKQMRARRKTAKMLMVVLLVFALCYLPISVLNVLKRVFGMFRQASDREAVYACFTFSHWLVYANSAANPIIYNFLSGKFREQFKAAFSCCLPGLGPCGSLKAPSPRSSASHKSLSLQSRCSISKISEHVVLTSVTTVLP

Structure (SMILES)	inhibition
CC(C)(C)OC(=O)C[C@@H]1C/C=C\C[C@@H](CC(=O)N(CCO)Cc2ccccc2)C(=O)N[C@H](Cc2ccccc2)COC1=O	13.4% (inactive)
COc1ccc(C(=O)O)cc1S(=O)(=O)NC1CCN(Cc2ccccc2)CC1	2.69% (inactive)
CC(C)(C)OC(=O)C1=C(CO)CS[C@@H]2[C@H](NC(=O)Cc3ccccc3)C(=O)N12	17.7% (inactive)
CCOc1ccccc1Nc1ccc2nonc2c1[N+](=O)[O-]	20% (inactive)
Cc1cccc(NC(=O)C2CCN(S(=O)(=O)c3cccc4cccnc34)CC2)c1	7.8% (inactive)
Cc1c(C(=O)OCC(=O)N(CCC#N)c2ccccc2)oc2c1ccc1ccccc12	60.1% (active)
Cc1cccn2c(=O)c3cc(C(=O)NCC4CCCO4)c(=N)n(Cc4ccc(F)cc4)c3nc12 (stereo unspecified)	41.5% (inactive)
Cc1cc(OCCCC(=O)NCCN2C(=O)S/C(=C\c3cccnc3)C2=O)ccc1Cl	97.5% (active)
Cc1ccc(S(=O)(=O)N/N=C\c2cc3c(cc2[N+](=O)[O-])OCO3)cc1	29.4% (inactive)
Cc1ccc(S(=O)(=O)N2CCN(c3ncnc4ccccc34)CC2)cc1	25.9% (inactive)
O=C(Cc1cccs1)NCc1cccc(C(F)(F)F)c1	-2.11% (inactive)
O=C1N=C(N2CCCC2)S/C1=C\c1cccc(Br)c1	35.7% (inactive)
CCCCOc1ccc(C(=O)NCC(=O)OCC(=O)c2c(N)n(C)c(=O)n(C)c2=O)cc1	4.34% (inactive)
Cc1ccccc1NC(=O)Cn1c(=O)n(CC2CCCO2)c(=O)c2ccccc21 (stereo unspecified)	15.6% (inactive)
Cc1ccc(NC(=O)c2cc3ccccc3o2)cc1	4.2% (inactive)
COc1cc(OC)c(S(=O)(=O)Nc2ccccc2C(=O)O)cc1S(=O)(=O)Nc1ccccc1C(=O)O	3.5% (inactive)
Cc1ccc(/C=C/C(=O)Nc2ccc([N+](=O)[O-])c(NC(=O)/C=C/c3ccc(C)o3)c2)o1	13.2% (inactive)
Cc1ccc(/C=N/NC(=O)c2cc3ccccc3cc2O)o1	22.1% (inactive)
COc1ccc(S(=O)(=O)N2CCN(CC(=O)N3CCOCC3)CC2)cc1OC	7.86% (inactive)
COc1cccc(/C=C/c2ccc3ccccc3n2)c1OC(C)=O	92% (active)
CCN(CC)c1ccc(/C=N/NC(=O)CNC(=O)c2cccnc2)cc1	3.18% (inactive)
CCn1ccnc1CN(C)C(=O)c1cc(COc2ccc(Cl)cc2OC)on1	16.5% (inactive)
O=[N+]([O-])c1c(NCCO)cc(Sc2nc3ccccc3s2)c2nonc12	90.3% (active)
CCOC(=O)c1c(NC(=O)C2CCN(S(=O)(=O)c3ccc(Cl)cc3)CC2)sc2c1CCCC2	6.08% (inactive)
COc1cc(C(=S)N2CCOCC2)cc(OC)c1OC(=O)c1cc([N+](=O)[O-])c(C)c([N+](=O)[O-])c1	8.29% (inactive)
Cc1nc(C)c(-c2nnc(-c3cccc(S(=O)(=O)N(C)C)c3)o2)cc1C(=O)NN	1.5% (inactive)

Structure (SMILES)	inhibition
CC(=O)N1c2ccccc2N(Cc2ccc([N+](=O)[O-])cc2)C(=O)C1(C)C	15.5% (inactive)
COc1cc(NC(=O)COC(=O)c2ccc([N+](=O)[O-])s2)cc(OC)c1OC	47.4% (active)
O=C(COc1ccc([N+](=O)[O-])cc1Cl)Nc1ccc2[nH]c(=O)[nH]c2c1	9.15% (inactive)
CN(c1ccccc1)S(=O)(=O)c1ccc(C(=O)N2CCN(c3ccccc3Cl)CC2)cc1	9.4% (inactive)
Cc1cc(C)cc(NC(=O)CSCc2cnn(-c3ccccc3)c2-n2cccc2)c1	68.1% (inactive)
Cc1ccc2nsnc2c1S(=O)(=O)N1CCCC1C(=O)O (stereo unspecified)	30.4% (inactive)
CN=C1C=C/C(=N/N=c2\ccn(O)cc2C)C=C1C	58.6% (active)
CCOC(=O)C(C)Oc1cccc2c(=O)n(CC(=O)N3CCc4ccccc43)ccc12 (stereo unspecified)	12.2% (inactive)
O=C(Cc1c(F)cccc1Cl)Nc1ncc([N+](=O)[O-])s1	43.1% (active)
COc1ccc(C(=O)COC(=O)C(O)c2ccccc2)c(OC)c1 (stereo unspecified)	3.45% (inactive)
O=C(C[C@@H]1C/C=C\CCC(=O)OC[C@@H]2CCCN2C1=O)NCCO	4.18% (inactive)
COc1ccc(Cl)cc1NC(=O)[C@@H]1CCCN1C(=O)c1cccs1	1.43% (inactive)
CC(C)N(C(=O)[C@H]1C[C@H](CC(=O)NC(C)(C)C)C(=O)N2CCc3c([nH]c4ccc(Cl)cc34)[C@]12C)C(C)C	8.54% (inactive)
COc1ccc(-c2nc3cnccn3c2NC2CCCCC2)cc1-c1cccc(Cl)c1	14.3% (inactive)
Cc1cc(C)cc(NC(=O)C2CCCN2S(=O)(=O)c2cccc3cccnc23)c1 (stereo unspecified)	89.3% (active)
CN(CCc1ccccc1)C(=O)c1cccc(NC(=O)Cc2ccc([N+](=O)[O-])cc2)c1	14.3% (inactive)
O=C(NNC(=O)C1CCCC1)c1ccc(F)cc1	7.91% (inactive)
COC(=O)c1ccc(C)c(NC(=O)Cn2c(C)csc2=O)c1	2.56% (inactive)
C=CCSc1nnc2c(n1)-c1cccc3cccc-2c13	56.6% (active)
COc1cc(C(=O)Nc2oc(-c3ccccc3)c(-c3ccccc3)c2C#N)cc(OC)c1OC	24.6% (inactive)
COc1cc(Cl)c(C)cc1NC(=O)CSc1nnc(-c2cccnc2)n1Cc1ccco1	15.5% (inactive)
O=C(Nc1cccc(NC(=O)c2cccc(F)c2)c1)c1ccccc1	16.8% (inactive)
COc1ccc(N(C)S(=O)(=O)c2ccc3c(c2)CC(C)N3C(=O)C2CC2)c(OC)c1 (stereo unspecified)	13.5% (inactive)
Cc1ccc(S(=O)(=O)N2[C@@H](c3cccc(Cl)c3)C(C(=O)O)=CC[C@H]2c2ccc(Cl)c(Cl)c2)cc1	81.4% (active)
CC1CCN(S(=O)(=O)c2ccc(NC(=O)C3CC(=O)N(c4ccccc4)C3)cc2)CC1 (stereo unspecified)	25.5% (inactive)
